A selection: hits, their analogues and other compounds. The true share with any hit is near 0.19%.
Bcl-B Bim block = disrupts Bim peptide binding to human Bcl-B; Q9HD36; bead-based flow cytometry; inhibition, % at 10 µM; 0.073% of 190,000 active; AID 951;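 note: 0% = tracer peptide without compound and 100% = reference inhibitor peptide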
Target sequence (Q9HD36 whole entry, looked up): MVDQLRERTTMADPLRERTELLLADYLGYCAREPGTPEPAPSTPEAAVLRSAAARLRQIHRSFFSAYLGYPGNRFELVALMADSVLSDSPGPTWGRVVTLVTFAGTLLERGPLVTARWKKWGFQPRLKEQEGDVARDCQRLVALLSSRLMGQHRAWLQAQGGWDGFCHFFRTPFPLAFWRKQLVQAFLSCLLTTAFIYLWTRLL
Bcl-XL Bim block = human Bim-Bcl-XL interaction inhibition | 0.04% of 190,000 active | Bim peptide-Bcl-XL binding, bead flow cytometry, fluorescence | AID 1007 | inhibition, % at 10 µM
Bim-Bcl-W = inhibitors of Bim-Bcl-W interaction, human. bead-based flow cytometry, Bim peptide-Bcl-W binding. inhibition, % at 10 µM. 0.02% of 190,000 active. AID 952;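 note: 0% = bound tracer without compound and 100% = peptide blocker; higher means less fluorescent Bim peptide bound to Bcl-W beads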
Bim-Bfl-1 = disrupts Bim binding to human Bfl-1. Q16548. Bead-based flow cytometry, Bim-Bfl-1 binding inhibition. inhibition, % at 10 µM. 0.12% of 190,000 active;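 note: 0% = wells without compound plus tracer and 100% = blocker peptide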
Bim-Bcl-2 = inhibitors of Bim-Bcl-2 interaction, human. Bead-based flow cytometry, Bim peptide-Bcl-2 binding. inhibition, % at 10 µM. 0.06% of 190,000 active; in the data active = inhibition above about 40%;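 note: 0% = no compound wells with probe peptide and 100% = reference peptide inhibitor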
Target sequence (P10415 whole entry, looked up): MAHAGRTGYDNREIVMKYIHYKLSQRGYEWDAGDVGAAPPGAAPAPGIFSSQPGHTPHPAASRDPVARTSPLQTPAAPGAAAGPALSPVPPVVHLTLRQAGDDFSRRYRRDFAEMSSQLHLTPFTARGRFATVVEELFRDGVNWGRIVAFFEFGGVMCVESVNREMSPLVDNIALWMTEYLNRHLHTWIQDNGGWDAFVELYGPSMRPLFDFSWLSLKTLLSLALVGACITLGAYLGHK
Bim-Bcl-XL DR = Bim-Bcl-XL interaction regulation, dose confirmation; shares compounds with Bim-Bfl-1; bead-based flow cytometry, Bim-Bcl-XL binding; inhibition of binding at 100 µM; 40 tested, under 10 active; AID 2084; call rule not given here
Numbers without * were called inactive. Cut-off read from the data, not from the text of the source, unless noted: active = inhibition above about 40%.

SMILES	Bcl-B Bim block	Bcl-XL Bim block	Bim-Bcl-W	Bim-Bfl-1	Bim-Bcl-2	others
O=C(NC1=C(NC2CCS(=O)(=O)C2)C(=O)c2ccccc2C1=O)c1ccccc1 (stereo not given)	7	5	22	56*	11
O=C(COC(=O)CCCN=C1NS(=O)(=O)c2ccccc21)NC(=O)NC1CCCC1	105*	105*	72*	36	97*
Cc1cc(N)ccc1-n1c(C)ccc1C	-1	0	-2	-3	-3
CN(C)S(=O)(=O)c1cccc(-c2nn(-c3ccccc3)cc2/C=C(\C#N)c2nc3ccccc3[nH]2)c1	-4	-6	-4	0	0
CN(C)[C@@H]1C(=O)C(C(=O)NCN2CCCC2)=C(O)[C@@]2(O)C(=O)C3=C(O)c4c(O)cccc4[C@@](C)(O)C3CC12 (stereo not given in full)	43*	10	21	19	37
CN(C1=C(NC(=O)c2ccccc2)C(=O)c2ccccc2C1=O)C1CCS(=O)(=O)C1 (stereo not given)	-7	-8	-4	-7	-6
O=C(Nc1cccc(Cl)c1)Nc1ccc(Cl)cn1	72*	30	18	51*	77*
Cc1ccc(NC(=O)CC2S/C(=N/N=C/c3c[nH]c4ccccc34)NC2=O)cc1 (stereo not given)	27	33	28	42*	25
Cc1ccc(/C=N/NC(=O)CSc2nnc(-c3ccc(Cl)cc3)n2-c2ccccc2)o1	48*	-4	-2	0	0
COc1ccc(NC2c3ccccc3C(=O)N2c2ccccn2)cc1Cl (stereo not given)	-4	-3	0	-13	-8
CN1CCN(C2=C(Cl)C(=O)N(C3CCCCC3)C2=O)CC1	-11	-3	0	-12	-6
O=C(c1ccccc1)c1cc2c(cc1[N+](=O)[O-])OCCO2	-5	-2	0	-4	-4
O=C(/C=C/c1ccccc1Cl)c1ccccc(=O)c1O	2	31	38	54*	42*
O=C1c2ccccc2C(=O)N1c1cccc2cccnc12	23	36	24	40*	30
CCN(CC)c1ccc(NC(=O)c2ccccc2Br)cc1S(=O)(=O)Nc1ccccc1OC	-33	-2	2	33	2	Bim-Bcl-XL DR=-10
C/C(=N\NC(=O)c1ccn(C)n1)c1cccc(NC(=O)c2ccncc2)c1	-7	-9	-4	-3	-5
Cc1c(N=C2C=C(Br)C(=O)C(Br)=C2)c(=O)n(-c2ccccc2)n1C	-15	3	16	18	7
CC(C)Cc1ccc(S(=O)(=O)N2CCOCC2)cc1	-8	-5	0	-11	-13
Cc1ccc(NC(=O)NCc2ccccn2)cc1	-1	0	0	-3	0
Cc1cc(N)ccc1N1CCCC1	87*	64*	75*	73*	66*
C=CCn1c(C)c(C(C)=O)c(N2CCOCC2)nc1=S	29	38	29	48*	29
O=C(CSc1nnc(-c2ccc(Cl)cc2)n1-c1ccc(Cl)cc1)N/N=C/c1ccco1	-3	-5	0	-11	-9
Nc1nc2c(s1)CCc1c-2cnn1-c1ccccc1	11	12	30	41*	18
CCN(CC)C(=O)COC(=O)c1cc(-c2ccco2)nc2ccccc12	0	2	11	45*	16	Bim-Bcl-XL DR=5.6
C=CS(=O)(=O)c1sc(Cl)c(N2CCOCC2)c1[N+](=O)[O-]	10	6	9	48*	11	Bim-Bcl-XL DR=6.7
SMILES	Bcl-B Bim block	Bcl-XL Bim block	Bim-Bcl-W	Bim-Bfl-1	Bim-Bcl-2	others
COc1ccc(C)cc1NC(=O)CCCN1C(=S)NC(C)(C)CC1C (stereo not given)	-5	-7	-3	-12	-5
COc1cc(CNc2ccc3[nH]c(=O)[nH]c3c2)cc(Br)c1OCC(=O)NC(C)(C)C	-8	2	21	9	-3	Bim-Bcl-XL DR=2.9
CC(=O)OCCCNc1cc(Sc2ccc(C)cc2)c2nonc2c1[N+](=O)[O-]	-10	-3	1	-3	0
Cc1ccc(NCc2nnc(SCC(=O)Nc3ncc(C)s3)n2CC2CCCO2)c(C)c1 (stereo not given)	-1	-2	-2	0	-2
Brc1cccc(-c2n[nH]c(-c3ccccc3)n2)c1	1	-1	2	-2	0
O=C(/C=C/c1ccc(-c2ccccc2[N+](=O)[O-])o1)c1ccccc1	-13	0	12	15	2	Bim-Bcl-XL DR=0.2
CC(=O)OCCCNc1cc(Sc2nc3ccccc3s2)c2nonc2c1[N+](=O)[O-]	-4	3	11	48*	2	Bim-Bcl-XL DR=4.7
Cc1cc2n(c1)CCn1c(C)ccc1-2	40*	5	23	28	17
CN(C)c1ccc(NC2=C(Cl)C(=O)c3ccccc3C2=O)cc1	-2	9	48*	71*	28
Cc1cccn2c(=O)c3cc(C(N)=S)c(=N)n(CCCN4CCOCC4)c3nc12	48*	9	16	50*	7
COC(=O)c1ccc(C2OCC(C)(C)CO2)cc1	-4	-1	-4	-6	-2
CCOc1c(Cl)cc(CNc2ccc(N3CCCC3)cc2)cc1OC	-11	1	15	41*	12
Cc1cc(N2CCCC(C(=O)Nc3ccc4c(c3)CCC4)C2)n2ncnc2n1 (stereo not given)	0	0	-1	1	-1
CCN(CC)c1ccc(NC(=O)COc2ccccc2C)cc1S(=O)(=O)Nc1ccccc1OC	-32	-11	0	38	-5	Bim-Bcl-XL DR=-9.5
O=C1/C(=C\c2ccco2)NC(=S)N1c1ccccc1	-29	0	8	32	11	Bim-Bcl-XL DR=0.95
CCOc1ncccc1C(=O)OC(C)C(=O)Nc1ccc(CC)cc1 (stereo not given)	55*	1	0	18	50*
CN=C(NC1CCCCC1)c1ccc(Cl)cc1	-26	1	24	49*	13
Cc1ccc(S(=O)(=O)NCCOC(=O)Nc2sc(=S)n(C)c2C)cc1	-4	-4	3	2	2
CNC(=S)N/N=C/C1=CCC2CC1C2(C)C (stereo not given)	65*	2	13	52*	69*
CCCOc1cc(CC(=O)NCc2ccco2)ccc1OC	-8	0	3	-5	-4
O=C(Nc1nnc(COc2ccc(Cl)cc2)s1)c1ccco1	-43	-15	-9	23	-2	Bim-Bcl-XL DR=-5
Nc1c(C(=O)NCc2ccco2)sc2nc3c(cc12)C(=O)CCC3	6	16	42*	48*	20
c1ccc(Nc2cccc(Nc3ccccc3)n2)cc1	13	15	47*	68*	30
CCOC(=O)C1CCN(C(=O)Nc2ccc3nc(-c4ccco4)c(-c4ccco4)nc3c2)CC1	15	19	38	60*	35
Cc1ccc(CNC(=O)CCCC(=O)Nc2cc(C)on2)cc1	-8	-4	-4	-7	-3
c1ccc(Nc2nc(CSc3ncn[nH]3)cs2)cc1	-2	-1	-7	3	-3
O=C(Nc1ccc2nc(-c3ccco3)c(-c3ccco3)nc2c1)N1CCCCCC1	10	19	35	54*	31

Screening data (PubChem)
